Read-out in test [1]: Low-density lipoprotein receptor (LDLR), LDLR (gene 3949)
The test can be described thus: BSK_CASM3C_LDLR: BioMAP Diversity Plus: CASM3C Assay for Low-density lipoprotein receptor (LDLR) Biomarker Activity (AID 2283045).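 Further: LDLR protein level on the cell surface quantified by ELISA.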 Conditions: primary human coronary artery smooth muscle cells; actives raise or lower the signal.

Read-out in test [2]: Monocyte Chemoattractant Protein-1 (MCP1), CCL2 (gene 6347)
Kind of test: BSK_CASM3C_MCP1: BioMAP Diversity Plus: CASM3C Assay for Monocyte Chemoattractant Protein-1 (MCP1) Biomarker Activity (AID 2283046).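 Further: MCP-1 level quantified by ELISA 24 h after dosing.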 Conditions: primary human coronary artery smooth muscle cells; actives raise or lower the signal.

The nature of test [3]: BSK_CASM3C_Proliferation: Cell Proliferation Assessment in the BioMAP Diversity Plus: CASM3C Assay (AID 2283047).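 Further: sulforhodamine B total protein stain as relative cell number at 560 nm; sub-confluent cells exposed 48 h before staining; fitted both ways against DMSO so gain or loss of cell number.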 To be noted: primary human coronary artery smooth muscle cells.
Read-out in test [4]: Monokine induced gamma interferon (MIG), CXCL9 (gene 4283)
Kind of test: BSK_CASM3C_MIG: BioMAP Diversity Plus: CASM3C Assay for Monokine induced gamma interferon (MIG) Biomarker Activity (AID 2283048).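 Further: MIG protein level measured by ELISA.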 Conditions: primary human coronary artery smooth muscle cells; actives raise or lower the signal.

Read-out in test [5]: serum amyloid A (SAA), SAA1 (gene 6288)
Kind of test: BSK_CASM3C_SAA: BioMAP Diversity Plus: CASM3C Assay for serum amyloid A (SAA) Biomarker Activity (AID 2283049).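 Further: SAA protein level quantified by ELISA.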 To be noted: primary human coronary artery smooth muscle cells; actives raise or lower the signal.

Test [6] can be described thus: BSK_CASM3C_SRB: Viability Assessment in the BioMAP Diversity Plus: CASM3C Assay (AID 2283050).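 Further: total protein by SRB staining as cytotoxicity measure in parallel cultures.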 Conditions: primary human coronary artery smooth muscle cells.
Read-out in test [7]: Thrombomodulin, THBD (gene 7056)
The test can be described thus: BSK_CASM3C_Thrombomodulin: BioMAP Diversity Plus: CASM3C Assay for Thrombomodulin Biomarker Activity (AID 2283051).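 Further: thrombomodulin protein level measured by ELISA 24 h after dosing.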 Conditions: primary human coronary artery smooth muscle cells; actives raise or lower the signal.

Read-out in test [8]: Tissue Factor, F3 (gene 2152)
The test can be described thus: BSK_CASM3C_TissueFactor: BioMAP Diversity Plus: CASM3C Assay for Tissue Factor Biomarker Activity (AID 2283052).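 Further: cell surface tissue factor protein level read by ELISA.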 To be noted: primary human coronary artery smooth muscle cells; actives raise or lower the signal.

Read-out in test [9]: Interferon-gamma inducible Protein 10 (IP10), CXCL10 (gene 3627)
Kind of test: BSK_hDFCGF_IP10: BioMAP Diversity Plus: hDFCGF Assay for Interferon-gamma inducible Protein 10 (IP10) Biomarker Activity (AID 2283053). Conditions: primary human foreskin fibroblasts; actives raise or lower the signal. The essentials:
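Human foreskin fibroblast primary cells (hDFCGF system) were dosed with chemical and assayed at 24 h; IP-10 measured by ELISA. Activity fitted bidirectionally relative to DMSO negative control as baseline.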

Read-out in test [10]: Urokinase-type plasminogen activator receptor (uPAR), PLAUR (gene 5329)
The test can be described thus: BSK_CASM3C_uPAR: BioMAP Diversity Plus: CASM3C Assay for Urokinase-type plasminogen activator receptor (uPAR) Biomarker Activity (AID 2283054).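 Further: cell-surface uPAR protein level quantified by ELISA.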 To be noted: primary human coronary artery smooth muscle cells; actives raise or lower the signal.

Read-out in test [11]: Vascular cell adhesion molecule 1 (VCAM1), VCAM1 (gene 7412)
Kind of test: BSK_CASM3C_VCAM1: BioMAP Diversity Plus: CASM3C Assay for Vascular cell adhesion molecule 1 (VCAM1) Biomarker Activity (AID 2283055).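 Further: VCAM-1 protein level quantified by ELISA on the cells.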 Conditions: primary human coronary artery smooth muscle cells; actives raise or lower the signal.

Read-out in test [12]: Collagen III, COL3A1 (gene 1281)
Kind of test: BSK_hDFCGF_CollagenIII: BioMAP Diversity Plus: hDFCGF Assay for Collagen III Biomarker Activity (AID 2283056). Conditions: primary human foreskin fibroblasts; actives raise or lower the signal. The essentials:
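Response relative to DMSO, fitted in both directions, reflects ELISA-measured collagen III in human primary skin fibroblasts 24 h after compound addition.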

Read-out in test [13]: Epidermal growth factor receptor (EGFR), EGFR (gene 1956)
Kind of test: BSK_hDFCGF_EGFR: BioMAP Diversity Plus: hDFCGF Assay for Epidermal growth factor receptor (EGFR) Biomarker Activity (AID 2283057). Conditions: primary human foreskin fibroblasts; actives raise or lower the signal. The essentials:
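Primary human foreskin fibroblasts were exposed to compound for 24 h, after which cell-surface EGFR was quantified by ELISA. Activity was fitted bidirectionally against the DMSO negative control as baseline.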

Read-out in test [14]: Interleukin-8 (IL8), CXCL8 (gene 3576)
The test can be described thus: BSK_hDFCGF_IL8: BioMAP Diversity Plus: hDFCGF Assay for Interleukin-8 (IL8) Biomarker Activity (AID 2283058). Conditions: primary human foreskin fibroblasts; actives raise or lower the signal. The essentials:
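Fibroblast monolayers (human foreskin, hDFCGF) received test chemical for 24 h before ELISA detection of IL-8; either increases or decreases relative to DMSO count as activity.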

Test [15] can be described thus: BSK_hDFCGF_Proliferation: Cell Proliferation Assessment in the BioMAP Diversity Plus: hDFCGF Assay (AID 2283059).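 Further: curves fitted for both rise and fall of signal versus DMSO baseline.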 Conditions: primary human foreskin fibroblasts. The essentials: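 Total protein read at 560 nm after 0.1% SRB staining of TCA-fixed human skin fibroblasts, […]. Activity is fitted in both directions relative to DMSO as baseline.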

Read-out in test [16]: Macrophage colony-stimulating factor (MCSF), CSF1 (gene 1435)
The test can be described thus: BSK_hDFCGF_MCSF: BioMAP Diversity Plus: hDFCGF Assay for Macrophage colony-stimulating factor (MCSF) Biomarker Activity (AID 2283060). To be noted: primary human foreskin fibroblasts; actives raise or lower the signal. The essentials:
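fibroblasts (human foreskin, primary), 24 h post-dose; M-CSF by ELISA; bidirectional fit, DMSO = baseline.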

Test [17] in a line: BSK_hDFCGF_SRB: Viability Assessment in the BioMAP Diversity Plus: hDFCGF Assay (AID 2283061).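 Further: cells exposed to compound for 24 h before the read.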 Conditions: primary human foreskin fibroblasts. The essentials:
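SRB-based viability read on primary human skin fibroblasts at 24 h: TCA fixation, 0.1% dye, 560 nm. Gain or loss of signal is fitted against the DMSO negative control.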

Read-out in test [18]: TIMP metallopeptidase inhibitor 1 (TIMP1), TIMP1 (gene 7076)
The test can be described thus: BSK_hDFCGF_TIMP1: BioMAP Diversity Plus: hDFCGF Assay for TIMP metallopeptidase inhibitor 1 (TIMP1) Biomarker Activity (AID 2283062). To be noted: primary human foreskin fibroblasts; actives raise or lower the signal. The essentials: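 Bidirectional curve fitting against DMSO baseline yielded this endpoint, based on ELISA detection of TIMP-1 in primary human foreskin fibroblasts exposed to compound for 24 h.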

Read-out in test [19]: Monokine induced gamma interferon (MIG), CXCL9 (gene 4283)
The test can be described thus: BSK_hDFCGF_MIG: BioMAP Diversity Plus: hDFCGF Assay for Monokine induced gamma interferon (MIG) Biomarker Activity (AID 2283063). To be noted: primary human foreskin fibroblasts; actives raise or lower the signal. The essentials:
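Endpoint derived by bidirectional fitting relative to DMSO; MIG quantified via ELISA in primary human foreskin fibroblasts harvested 24 h after dosing.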

Read-out in test [20]: Matrix Metallopeptidase 1 (MMP1), MMP1 (gene 4312)
The test can be described thus: BSK_hDFCGF_MMP1: BioMAP Diversity Plus: hDFCGF Assay for Matrix Metallopeptidase 1 (MMP1) Biomarker Activity (AID 2283064). Conditions: primary human foreskin fibroblasts; actives raise or lower the signal. The essentials: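 hDFCGF primary fibroblasts (human foreskin); chemical added; 24 h; MMP1 by ELISA; bidirectional fit vs DMSO.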

Molecules are shown by their SMILES. The source made the active and inactive calls. How the source made its calls: active means hit-call score of the fitted dose curve at least 0.9, where 1 is the maximum; inactive means score below 0.9.

Usually AC50 stands for the concentration giving half of the maximal activity seen. With `CCCCCCC(C=O)=Cc1ccccc1`, the outcome in test [1], in [2], in test [4], in test [5], in [6] and in test [7] was inactive. For the same compound, the outcome in [8], in test [10], in [11], in test [13], in [14] and in test [16] was inactive. For the same compound, the result in test [18] and in test [19] was inactive. The concentration at half-maximal activity (AC50) in test [3] was 30.9 µM (active); in [9], 32.6 µM (active); in test [12] it was 30.1 µM (active); in test [15], 28.9 µM (active); in test [17] it was 31.5 µM (active).
For the compound `CCCC(=O)O`, the result in test [1], in [2], in test [3], in [4], in test [5] and in [6] was inactive. In addition, the result in [7], in [8], in test [9], in test [10], in [11] and in test [12] was inactive. The outcome in test [13], in [14], in [15], in [16], in test [17] and in test [18] was inactive. For the same compound, the result in [19] and in test [20] was inactive.
On to `C#CC(O)C(CC)CCCC` (centres undefined), for which the result in [1], in test [2], in [4], in test [5], in test [6] and in test [7] was inactive. The outcome in test [8], in test [9], in test [10], in test [11], in test [12] and in [13] was inactive. In addition, the result in test [14], in test [15], in test [16], in test [17], in test [18] and in test [19] was inactive. Moreover, the outcome in test [20] was inactive. Further, the AC50 in [3] was 37 µM (active).
`C/C=C/c1ccc(OC)cc1`: the outcome in test [1], in test [2], in [3], in test [4], in [5] and in test [6] was inactive. Besides, the result in [7], in [8], in test [9], in test [10], in test [11] and in test [12] was inactive. For the same compound, the result in test [13], in [14], in test [15], in test [16], in [17] and in [18] was inactive. Further, the result in test [19] and in test [20] was inactive.
As to `CCCCCCCC(=O)OC`, the outcome in [1], in [2], in test [3], in test [4], in [5] and in test [6] was inactive. Further, the outcome in [7], in test [8], in test [9], in test [10], in test [11] and in [12] was inactive. Also, the outcome in test [13], in [14], in test [15], in test [16], in test [17] and in [18] was inactive. The result in [19] and in test [20] was inactive.
For `Cc1ccc(C(C)(C)C)c(O)c1`, the result in test [1], in test [2], in [3], in test [4], in test [5] and in test [6] was inactive. In addition, the outcome in [7], in test [8], in test [9], in test [10], in [11] and in [12] was inactive. The outcome in test [13], in [14], in [15], in [16], in [17] and in [18] was inactive. Further, the result in test [19] and in [20] was inactive.
On to `Cc1cn([C@H]2C=C[C@@H](CO)O2)c(=O)[nH]c1=O`, for which the outcome in test [1], in test [2], in test [3], in test [4], in test [5] and in test [6] was inactive. The outcome in test [7], in [8], in test [9], in test [10], in test [11] and in test [12] was inactive. For the same compound, the outcome in test [13], in test [14], in test [15], in test [16], in test [17] and in [18] was inactive. In addition, the result in test [19] and in [20] was inactive.

(Values after PubChem BioAssay (EPA / NIEHS).)
